Shiga inhibitor: Shiga toxin inhibition; Vero cells, Shiga toxin protein synthesis inhibition reporter; inhibition, % at 38.7 µM; 290,000 tested, 9.2% active; in the data active = inhibition mostly above about 28%, no sharp cut-off; inactive = mostly below about 43%; note: 0% is about no effect
Pf growth 48h: inhibits P. falciparum growth in the first generation, 48 h; P. falciparum luciferase growth in erythrocytes, 48 h; Potency, µM (titrated, usually from 28.7 µM), for the others: top-dose activity change, negative = inhibition, usual class: inhibitors; 310,000 tested, 5.9% active; note: potency is the fitted concentration of half-maximal effect; % is set by controls: 0 for no effect and ±100 for the full control effect
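Parasite viability was followed by luminescence of a genomically integrated firefly luciferase. Cultures held 0.1% parasitemia at 2% hematocrit (final), incubated under 5% CO2 at 37 C.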
Pf growth 96h: P. falciparum growth inhibition at 96 hours | P. falciparum luciferase reporter growth, 96 h | Potency, µM (top dose mostly 28.7 µM), for inactives: top-dose activity change, negative = inhibition, hits mostly inhibitors | 320,000 tested, 6.9% active | AID 504834; note: potency is the fitted concentration of half-maximal effect; % is set by controls: 0 for no effect and ±100 for the full control effect
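P. falciparum expressing integrated firefly luciferase grown in erythrocytes (2% hematocrit, 0.05% parasitemia final) with compounds for 96 hours at 37 C, 5% CO2. Growth inhibition read as loss of luminescence after adding luciferase detection reagent.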
NS1 function inh: inhibitors of influenza NS1 protein function. Potency, µM (highest dose often 46.1 µM), without a hit: at the highest dose activity, positive = more growth. 270,000 tested, 0.4% active. AID 2326; calls by dose curve; note: potency is the fitted concentration of half-maximal effect; actives are rising curves; nearly all actives have a fitted effect of over 50% in size
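In this qHTS, NS1 from influenza A is expressed in budding yeast, where it slows growth. Cells are switched from glucose to 2% galactose medium (pH 6.0, -URA), treated with compound, and growth recovery is read at OD600.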
CHX counter: counter-screen hit for Shiga toxin inhibitors, cycloheximide. max response, %. cell reporter, cycloheximide protein synthesis inhibition counterscreen. 300,000 tested, 12% active. AID 2314; in the data active = max response mostly above about 13%, no sharp cut-off; inactive = mostly below about 14%; note: read at 38.3 µM for the half of the compounds with a filed dose; 0% is about no effect
SARS PLpro yeast: SARS-CoV PLP inhibition in yeast; S. cerevisiae expressing SARS-CoV PLpro, growth rescue; AID 485353; 330,000 tested, 0.19% active; Potency, µM (highest dose often 32.9 µM), without a hit: at the highest dose activity, positive = growth rescue, actives largely listed as activators; calls by dose curve; note: potency is the fitted concentration of half-maximal effect; 0% is about no effect; nearly all actives have a fitted effect of over 55% in size
An asterisk follows results filed as active; ? = inconclusive; / = no result shown; [ ] = remark or other dose. Only some compounds are listed: those with a hit (about 21% of all), similar ones and a draw of the others. Unless noted, calls come from the whole dose curve; as a rule, active = well fitted inhibition curve with a large enough effect; inconclusive = small, poorly fitted or top-dose-only effect, or another doubt; inactive = no such curve, though single readings can be large or run the other way.

SMILES	Shiga inhibitor	Pf growth 48h	Pf growth 96h	NS1 function inh	CHX counter	SARS PLpro yeast
COC(=O)[C@]1(C)N[C@H](c2ccc(-c3ccccc3)cc2)[C@@H]2C(=O)N(C)C(=O)[C@@H]21	/	?	?	/	/	-14%
O=C(c1cc2c(=O)n3ccccc3nc2s1)N1CCN(c2cccc(Cl)c2)CC1	-4	-8%	?	13%	2	-2%
COCCNC(=O)C1CC(c2cccc(OC)c2)=NO1 (stereo not drawn)	-24	17%	-20%	4%	16	-3%
COc1ccc(-c2csc(N(CC3CCCO3)C(=O)c3ccc(C)cc3)n2)cc1 (stereo not drawn)	-14	5.2µM*	10µM*	6%	-3	2%
CCOc1ccc2nc(NC(=O)C3CCN(C(=O)c4ccco4)CC3)sc2c1	74*	-13%	73%	8%	27*	-4%
Cc1ccc(Cn2nnc3c(=O)[nH]c(C4CCN(S(=O)(=O)Cc5ccccc5)CC4)nc32)cc1	78*	?	147%	16%	31*	4%
CCCNC(=O)COC(=O)c1[nH]c(C)c(C(=O)OCC)c1C	-8	/	-25%	0%	7	6%
NC1=NC2(CCCCC2)N(c2ccc(F)cc2)C(N)=N1	5	13µM*	-3%	-7%	-4	4%
CC(C)(C)c1ccc(C(=O)N2CCC(=O)N([C@H](COCc3ccc(Cl)cc3)Cc3ccccc3)CC2)cc1	-4	/	/	/	-2	/
COc1cccc(C(=O)SC2=NCCS2)c1	-2	12%	-24%[5.75 µM]	-39%	-1	-5%
CCN1C(=O)c2ccccc2S(=O)(=O)c2ccc(C(=O)NC(C)C)cc21	-7	0%[0.00184 µM]	?	4%	-2	-1%
CN(C)c1ccc(C(=O)N2CCCC2)cc1	4	43%	12µM*	/	10	2%
Cc1cccc(NC(=O)CCNC(=O)c2ccc(Br)cc2)c1	82*	76%	72%	8%	26*	-2%
O=C(O)c1ccc(-c2ccccc2)[nH]c1=O	3	10%	22%	0%	-1	4%
COC(=O)c1ccc(N=NN2CCCCCC2)cc1	88*	191%	9%	-23%	79*	-28%
CCc1ccc(NC(=O)Cn2cnc3c(=O)n(C)c(=O)n(C)c32)cc1	-4	0%	-27%	/	-1	-2%
O=C(CSC(=S)N1CCCC1)N1CCN(S(=O)(=O)c2cccc([N+](=O)[O-])c2)CC1	2	-19%	-7%	12%	4	6%
C[C@H]1CN([C@@H](C)CO)C(=O)c2cccc(NC(=O)C3CC3)c2O[C@H]1CN(C)C(=O)Nc1ccc2c(c1)OCO2	/	/	/	/	/	-4%
Brc1ccc(OCc2nc3ccccc3[nH]2)cc1	94*	143%	169%	-5%	55*	-7%
CC(=O)Nc1ccc(S(=O)(=O)Nc2cccc(-c3cn4c(n3)SCC4)c2)cc1	-4	?	?	/	-3	4%
CC(C)(C)c1ccc(S(=O)(=O)/N=C2\C=C(NS(=O)(=O)c3ccccc3)C(=O)c3ccccc32)cc1	-6	-8%	3%	10%	0	-9%
CC(=O)NCCc1nc2ccccc2[nH]1	-3	14%	2%	-6%	0	5%
O=C(Cn1cnc2c(nnn2Cc2ccccc2)c1=O)N1CCCc2ccccc21	-4	?	12µM*	-38%	-2	7%
CSc1nc2sc3c(c2c(=O)n1C1CCCCC1)CCN(C)C3	-21	?	?	-1%	-2	-3%
O=S(=O)(Nc1cccc(-c2nc3cccnc3s2)c1)c1cccs1	50*	40%	45%	3%	18*	0%
SMILES	Shiga inhibitor	Pf growth 48h	Pf growth 96h	NS1 function inh	CHX counter	SARS PLpro yeast
CC(C)N(CCCNC(=O)c1nn(C)c2c1CS(=O)(=O)c1ccccc1-2)Cc1ccccc1	-4	-24%	-6%	-10%	-2	-4%
O=C(Nc1ccccc1)C1=C[C@H](c2ccccc2)C[C@H](OCc2ccc(CO)cc2)O1	53*	?	?	-4%	32*	-2%
C[C@@H]1C[C@H]2[C@@H]3CCC4=CC(=O)C=C[C@]4(C)[C@@]3(F)[C@@H](O)C[C@]2(C)[C@@]1(O)C(=O)COP(=O)(O)O	31	34%	39%	22%	5	19%
O=C(CSc1ncn(-c2ccccc2)n1)N1CCc2ccccc21	-7	21%	10µM*	-7%	-2	-5%
O=C(CCN1CCOCC1)NNC(=O)c1ccc(Cl)c([N+](=O)[O-])c1	/	/	/	/	/	2%
CC(OC(=O)C1CCN(S(=O)(=O)c2ccc(Cl)cc2)CC1)C(=O)NC1CCCCC1C (stereo not drawn)	29	-16%	-7%	-11%	-1	-11%
COc1ccc(C2Nc3cccc4cccc(c34)N2)cc1Br	-3	10µM*	?	-2%	1	-1%
COc1ccc2c(c1)CC/C(=C\C=C\c1ccccc1OC)C2=O	89*	-11%	?	-5%	38*	0%
O=C(Nc1ccc(N2CCOCC2)cc1)Nc1ccc(Cl)c(Cl)c1	40	/	?	-9%	19*	0%
COc1ccc(N(CC(=O)N2CCCCCC2)S(C)(=O)=O)cc1Cl	12	?	-29%	25%	2	3%
CCOC(=O)C(Cc1c[nH]c2ccccc12)NC(=O)c1ccccc1Br (stereo not drawn)	53*	179%	56%	11%	37*	-3%
CC(C)(C)OC(=O)NNC(=O)Nc1ccccc1C(F)(F)F	20	-1%[5.75 µM]	1%	/	14	1%
O=S(=O)(Cc1cc(-c2ccc(Cl)cc2)no1)c1ccccc1	44*	115%	86%	14%	38*	1%
CCOC(=O)/C(C#N)=C1/C=CN(c2ccccc2)C=N1	49	61%	/	-8%	4	?
CC(C)(NCc1ccccc1Cl)C(=O)O	/	/	/	2%	/	/
CC[n+]1c(/C=C/c2ccc(OC)c(OC)c2)ccc2ccccc21	116*	1µM*	-19%	-15%	26*	-7%
Cc1ccc(OCC(=O)N2CCN(c3ccc([N+](=O)[O-])c(N4CCOCC4)c3)CC2)cc1	-19	-26%	?	-12%	-3	-3%
CCCCn1c(SCc2ccc(Cl)cc2)nc2c1c(=O)[nH]c(=O)n2C	0	6.6µM*	2%	-14%	0	-3%
COc1ccccc1NC(=S)N(CCN1CCOCC1)Cc1ccccc1F	-6	0%	22%	-4%	-2	0%
Cc1ccc(NC(=S)N2CCN(S(C)(=O)=O)CC2)cc1	-5	39%	10µM*	1%	-1	10%
CC[N+](CC)(CC)CCOc1ccc(/C=C/c2ccccc2)cc1	/	0.29µM*	0.74µM*	/	/	3%
COc1cc(OC)c(NS(=O)(=O)c2ccc(Cl)c(C(=O)OC(C)C(=O)N3CCCC3)c2)cc1Cl (stereo not drawn)	-16	-11%	-29%	-5%	2	-14%
CC(=O)N(C)c1ccc(N=Cc2c(O)ccc3ccccc23)cc1	25*	17%	286%	-5%	17*	-2%
